# Sampled rows, rich in hits. Any-hit rate of the full collection: about 2.3%.
# M1 PAM – potentiates human M1 receptor response to acetylcholine | P11229 | CHO-K1 hM1, Fluo-8 calcium fluorescence, ACh EC20; 0% = ACh EC20, 100% = maximal ACh | 360,000 compounds, 0.088% hits | activation, % at 3 µM; in the data active means activation above about 19%, passing the limit was not always enough
# Target sequence (P11229 whole entry, looked up): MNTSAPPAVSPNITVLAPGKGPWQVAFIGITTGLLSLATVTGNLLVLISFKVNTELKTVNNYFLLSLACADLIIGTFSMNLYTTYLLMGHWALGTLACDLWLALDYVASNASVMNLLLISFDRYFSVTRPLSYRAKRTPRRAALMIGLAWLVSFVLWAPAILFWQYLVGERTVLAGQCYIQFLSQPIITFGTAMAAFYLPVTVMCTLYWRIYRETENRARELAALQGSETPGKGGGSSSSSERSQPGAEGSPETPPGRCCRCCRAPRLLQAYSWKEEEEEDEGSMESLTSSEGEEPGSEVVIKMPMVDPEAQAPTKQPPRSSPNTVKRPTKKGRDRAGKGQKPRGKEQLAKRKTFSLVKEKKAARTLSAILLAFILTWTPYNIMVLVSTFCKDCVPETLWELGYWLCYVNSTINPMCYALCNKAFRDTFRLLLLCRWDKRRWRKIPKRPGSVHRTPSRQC
# M1 ag – activates human CHRM1 receptor | AID 588814 | activation, % at 3 µM | 360,000 compounds, 0.33% hits | P11229 | CHO-K1 hM1, Fluo-8 calcium fluorescence, agonist mode; 0% DMSO, 100% acetylcholine EC100;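 active means activation above the run's mean compound activation plus 3 SD, cut at about 16% in these data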;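 further: peak over basal fluorescence ratio within a 140 s kinetic read after compound addition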
# CHO-K1 Ca antag – nonselective inhibitor or artifact in parental CHO-K1 cells. ATP-induced calcium, Fluo-8 fluorescence. inhibition, % at 3 µM. 360,000 compounds, 0.6% hits;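 active means inhibition above a per-plate cutoff, the plate's mean sample inhibition plus 3 SD, cut at about 24% in these data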;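 further: 0% = DMSO plus EC80 ATP and 100% = DMSO alone without ATP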
# M1 ag parental – counter-screen for M1 agonists: effect in parental CHO-K1 cells | Fluo-8 calcium fluorescence; scaled to maximal ATP response, vehicle zero | activation, % at 3 µM | 360,000 compounds, 0.48% hits | AID 602248; in the data active means activation above about 15%;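 further: untransfected CHO-K1 host cells lacking M1 receptor as counterscreen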
# CHRM1 antagonist – human CHRM1 antagonism | P11229 | CHO-K1 hM1, Fluo-8 calcium fluorescence, ACh EC80 antagonist | inhibition, % at 3 µM | 360,000 compounds, 1.3% hits | AID 588852;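 active means percent inhibition above its own plate's cutoff, namely the mean of that plate's compound wells plus 3 SD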;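 further: peak over basal fluorescence ratio during 140 s after agonist addition; 0% = ACh EC80 plus DMSO and 100% = DMSO alone without agonist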
# M1 PAM parental – M1 PAM counterscreen hit in parental CHO-K1 cells; 360,000 compounds, 0.02% hits; activation, % at 3 µM; ATP EC20, Fluo-8 calcium fluorescence; 0% at ATP EC20, 100% at ATP max; AID 602247;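 active means activation above the run cutoff, the mean activation of all test compounds plus 3 SD, cut at about 40% in these data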;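 further: peak over basal fluorescence ratio in a 140 s read after ATP addition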
# An asterisk follows results filed as active; nt = no result shown; ! = not confirmed by another sample.
SMILES,M1 PAM,M1 ag,CHO-K1 Ca antag,M1 ag parental,CHRM1 antagonist,M1 PAM parental
CCOC(=O)[C@]12Cc3cc(Cl)ccc3[C@H]1N(C1CCCCC1)C(=O)c1ccccc12,nt,nt,8,4,nt,16
CN(C)[C@@H]1C(=O)C(C(N)=O)=C(O)[C@@]2(O)C(=O)C3=C(O)c4c(O)cccc4[C@@](C)(O)C3[C@H](O)C12 (stereo partly specified),-27,0,27*!,4,65,-7
O=C(/C=C/c1c[nH]c2ccccc12)c1c(O)n(CCc2ccccc2)c(=O)[nH]c1=O,-3,1,-3,3,16,2
CC(N)C(=O)NC1C2C(=C(O)CC(O)C2O)C(=O)OC1(C)C(Cl)Cl (stereo unspecified),4,0,-6,-1,-5,3
Clc1ccc(C(c2ccc(Cl)cc2)n2cc[n+](CC(OCc3ccc(Cl)cc3Cl)c3ccc(Cl)cc3Cl)c2)cc1 (stereo unspecified),-10,-6,4,1,-9,19
CC(C)CCn1c(N)c(C(=O)NCc2cccs2)c2nc3ccccc3nc21,6,-4,-18,1,-6,18
CCN(CC)CCCOC(=O)C(OC(C)C)(c1ccccc1)c1ccccc1,-32,-10,-5,4,102*,18
CN(C)c1ccc(-[n+]2c(-c3ccccc3)cc(-c3ccccc3)cc2-c2ccccc2)cc1,-33,-11,23,8,56*,4
O=C1NCN(c2ccccc2)C12CCN(C(c1ccccc1)c1nnnn1-c1ccc3c(c1)OCCO3)CC2 (stereo unspecified),20,17*,6,1,5,0
Cc1ncoc1C(=O)NCC1=C(c2ccc3ccccc3c2)C[C@@H]2CC[C@H]1N2Cc1ccco1,-9,-9,-5,1,7,15
COc1cc(CNCCc2c[nH]c3ccccc23)cc(OC)c1,-3,-4,25*,2,6,-1
c1ccc(CNC2CN3CCC2CC3)cc1 (stereo unspecified),-28,-9,-4,0,59*,5
CN(Cc1cccc(-c2ccncc2)c1)C(=O)Oc1ccccc1Cl,nt,nt,7,13,nt,-17
CS(=O)(=O)N1Cc2ccccc2-n2nncc2C1,15,-3,-5,0,-20,7
O=C(c1cc(Cl)cc(Cl)c1)N1Cc2ccccc2-n2nncc2C1,5,-2,-7,3,-9,20
COC(=O)C1=C(c2ccc(-c3ccccc3)c(F)c2)C[C@@H]2CC[C@H]1N2C(=O)N1CCOCC1,2,0,6,1,-6,2
CN(C)CC(C(=O)Cc1ccccc1)c1ccccc1 (stereo unspecified),9,-4,-2,0,-9,15
COC(=O)C1=C(c2ccc(F)cc2OCc2ccccc2)C[C@@H]2CC[C@H]1N2C(=O)NCc1ccccc1C(F)(F)F,-24,-9,-7,0,32*,-9
CN(C)c1ccc(/C=C/[N+](=O)[O-])cc1,4,11,12,14,41*,-4
C=CCn1c(O)c(C(C)=O)c(=O)[nH]c1=O (tested in a mixture with another compound),8,0,10,2,-14,-24
CCC1=CCN(CCc2c(C)[nH]c3ccccc23)CC1,-6,-12,1,0,1,-8
COC(=O)C1=C(c2ccc(F)cc2OCc2ccccc2)C[C@@H]2CC[C@H]1N2C(=O)N1CCC(C)CC1,-39,-14,5,-1,78*,3
COc1cc(C(=O)OC2C[C@H]3CC[C@@H](C2)N3)ccc1O (stereo partly specified),-27,-10,-14,0,95*,14
CCCCn1nnnc1C(c1cccc2ccccc12)N1CCC2(CC1)C(=O)NCN2c1ccccc1 (stereo unspecified),9,2,30*,0,-3,-8
CN(Cc1cccc(-c2ccncc2)c1)C(=O)Oc1ccccc1Cc1ccccc1,nt,nt,24*,12,nt,-8
SMILES,M1 PAM,M1 ag,CHO-K1 Ca antag,M1 ag parental,CHRM1 antagonist,M1 PAM parental
CC[N+]12CCC(CC1)C(C(O)(c1ccccc1)c1ccccc1)C2 (stereo unspecified),-23,-6,-13,1,98*,22
O=C(c1cc2cc(Cl)ccc2[nH]1)N1CCC2(CC1)OCCO2,20,1,-7,1,-10,2
Cc1ccc(-c2cc(-c3ccccc3)cc(-c3ccccc3)[n+]2-c2ccccc2)cc1,-33,-2,30*,13,78*,-17
O=C(Nc1cc(Cl)cc(Cl)c1)N1Cc2ccccc2-n2nncc2C1,2,-3,-5,1,-14,9
COc1cc(Br)cc(CN2CCN(C)CC2)c1O,-32,-15,-5,0,59*,2
CSCCC(c1nnnn1C(C)(C)C)N1CCC2(CC1)C(=O)NCN2c1ccccc1 (stereo unspecified),2,1,-2,5,-23,-2
CCOC(=O)C1(CCOc2ccccc2)CCN(C2Cc3ccccc3C2)CC1,-22,-5,-9,3,46*,11
N#Cc1ccc(NC(=O)CN2CCCC2)cc1Cl,1,-5,-14,3,-1,9
Fc1cccc(CNCCc2c[nH]c3ccccc23)c1,3,-4,3,0,-2,-2
Cc1ccc(C(O)(c2ccc(C)c(C)c2)C2CN3CCC2CC3)cc1C (stereo unspecified),-6,-9,10,1,12,6
CN1CCN(CCC(=O)OC2CC3CCC(C2)N3C)CC1 (stereo unspecified),-3,-4,7,0,-10,-2
c1ccc(-c2cc(-c3ccccc3)[n+](-c3ccccc3)c(-c3ccccc3)c2)cc1,-17,2,20,11,43*,-11
O=C(COc1ccc(Cl)cc1)N(c1ccc(Cl)cc1)C1CN2CCC1CC2 (stereo unspecified),-21,-4,-7,2,44*,3
CC(Cc1ccccc1Sc1ccccc1O)N(C)C (stereo unspecified),-23,-4,5,2,98*,7
CC1(C)OC(c2ccccc2)=C/C(=C/C=C2C(=O)NC(=O)NC2=O)O1,-4,17*,4,10,10,-3
